Source: PubChem BioAssay AID1159580 (chemical genetic matrix, 2015)
Where “and” joins values, the source holds several entries; their conditions need not be identical. Equal values may be shown once. Among all 5,500 compounds or so, about 2,000 (36%) were called active. Inconclusive results (about 18%) are left out. Cut-off read from the data, not from the text of the source: active = normalized growth mostly below about 0.91 (no sharp cut-off); inconclusive = no clear call, values can overlap the other calls; inactive = mostly above about 0.92. Some of the results follow.

Experiment: chemical genetic growth profiling, strain panel (AID 1159580);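 note: tested at 20 µM; growth read once vehicle control cultures reached saturation at 30 °C; 1 = growth at the plate median or of vehicle wells; lower values mean less growth of the strain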
Conditions: S. cerevisiae deletion strains, growth OD

Measured: normalized growth

O=C(OCCNc1ccc([N+](=O)[O-])cn1)c1ccc([N+](=O)[O-])o1
0.885 (inactive) and 0.148 (active): locus YHR030C, strain SLT2, stronger effect = lower value
inactive: locus YAR019C, strain CDC15, stronger effect = lower value 0.898 | locus YBL105C, strain PKC1, stronger effect = lower value 0.927 | locus YBR135W, strain CKS1, stronger effect = lower value 0.922 | locus YBR136W, strain MEC1, stronger effect = lower value 0.919 | locus YBR160W, strain CDC28, stronger effect = lower value 0.92 | locus YDL017W, strain CDC7, stronger effect = lower value 0.932 | locus YDL028C, strain MPS1, stronger effect = lower value 0.917 | locus YDL101C, strain DUN1, stronger effect = lower value 0.947 and 0.908 | locus YDL108W, strain KIN28, stronger effect = lower value 0.922 | locus YDL134C, strain PPH21, stronger effect = lower value 0.961 | locus YDL214C, strain PRR2, stronger effect = lower value 0.742 | locus YDR054C, strain cdc34, stronger effect = lower value 0.898 | locus YDR150W, strain NUM1, stronger effect = lower value 0.866 | locus YDR477W, strain SNF1, stronger effect = lower value 0.829 | locus YEL061C, strain CIN8, stronger effect = lower value 0.931 | locus YER123W, strain YCK3, stronger effect = lower value 0.673 | locus YER133W, strain GLC7, stronger effect = lower value 0.771 | locus YFL009W, strain cdc4, stronger effect = lower value 0.903 | locus YFL029C, strain CAK1, stronger effect = lower value 0.894 | locus YFR003C, strain YPI1, stronger effect = lower value 0.924 | locus YFR028C, strain CDC14, stronger effect = lower value 0.91 | locus YGR040W, strain KSS1, stronger effect = lower value 0.735 | locus YGR052W, strain FMP48, stronger effect = lower value 0.735 | locus YGR229C, strain SMI1, stronger effect = lower value 0.979 | locus YHR079C, strain IRE1, stronger effect = lower value 0.67 | locus YHR082C, strain KSP1, stronger effect = lower value 0.914 | locus YHR205W, strain SCH9, stronger effect = lower value 0.663 | locus YIL147C, strain SLN1, stronger effect = lower value 0.931 | locus YJL095W, strain BCK1, stronger effect = lower value 0.677 | locus YJL128C, strain PBS2, stronger effect = lower value 0.895 | locus YJL157C, strain FAR1, stronger effect = lower value 0.788 | locus YJR016C, strain ILV3, stronger effect = lower value 0.942 | locus YJR043C, strain POL32, stronger effect = lower value 0.968 | locus YJR066W, strain TOR1, stronger effect = lower value 0.78 | locus YKL101W, strain HSL1, stronger effect = lower value 0.737 | locus YKL193C, strain SDS22, stronger effect = lower value 0.899 | locus YKL203C, strain TOR2, stronger effect = lower value 0.822 | locus YLR058C, strain SHM2 (second series), stronger effect = lower value 0.943 | locus YLR133W, strain CKI1, stronger effect = lower value 0.813 | locus YLR403W, strain SFP1, stronger effect = lower value 0.845 | locus YML094W, strain GIM5, stronger effect = lower value 0.896 | locus YMR001C, strain CDC5, stronger effect = lower value 0.915 | locus YMR205C, strain PFK2 (second series), stronger effect = lower value 0.884 | locus YMR277W, strain FCP1, stronger effect = lower value 0.904 | locus YMR307W, strain GAS1, stronger effect = lower value 0.817 | locus YNL006W, strain LST8, stronger effect = lower value 0.933 | locus YNL020C, strain ARK1, stronger effect = lower value 0.81 | locus YNL153C, strain GIM3, stronger effect = lower value 0.957 | locus YNL161W, strain CBK1, stronger effect = lower value 0.902 | locus YNL183C, strain NPR1, stronger effect = lower value 0.684 | locus YNL207W, strain RIO2, stronger effect = lower value 0.9 | locus YNL222W, strain SSU72, stronger effect = lower value 0.915 | locus YNL298W, strain CLA4 (second series), stronger effect = lower value 0.956 | locus YNL307C, strain MCK1 (second series), stronger effect = lower value 0.709 | locus YOL006C, strain TOP1, stronger effect = lower value 0.831 | locus YOL078W, strain AVO1, stronger effect = lower value 0.902 | locus YOL136C, strain PFK27, stronger effect = lower value 0.697 | locus YOR061W, strain CKA2, stronger effect = lower value 0.735 | locus YOR119C, strain RIO1, stronger effect = lower value 0.838 | locus YOR329C, strain SCD5, stronger effect = lower value 0.921 | locus YPL031C, strain PHO85, stronger effect = lower value 0.814 | locus YPL204W, strain HRR25, stronger effect = lower value 0.749 | locus YPL209C, strain IPL1, stronger effect = lower value 0.921 | locus YPL241C, strain CIN2, stronger effect = lower value 0.931 | locus YPR025C, strain CCL1, stronger effect = lower value 0.929 | locus YPR106W, strain ISR1, stronger effect = lower value 0.945 | locus YPR111W, strain DBF20, stronger effect = lower value 0.888 | locus YPR135W, strain CTF4, stronger effect = lower value 0.944 | strain NNK1, stronger effect = lower value 0.913 | strain TSCII, stronger effect = lower value 0.894
active: locus YAL013W, strain DEP1, stronger effect = lower value 0.848 | locus YBR229C, strain ROT2, stronger effect = lower value 0.816 | locus YCL061C, strain MRC1, stronger effect = lower value 0.86 | locus YDL132W, strain cdc53, stronger effect = lower value 0.888 | locus YDR052C, strain DBF4, stronger effect = lower value 0.81 | locus YDR226W, strain ADK1, stronger effect = lower value 0.887 | locus YFR019W, strain FAB1, stronger effect = lower value 0.583 | locus YGR078C, strain PAC10, stronger effect = lower value 0.786 | locus YGR092W, strain DBF2, stronger effect = lower value 0.17 | locus YHR087W, strain rtc3, stronger effect = lower value 0.744 | locus YJL187C, strain SWE1, stronger effect = lower value 0.86 | locus YJR066W, strain TOR1 (second series), stronger effect = lower value 0.391 | locus YJR075W, strain HOC1, stronger effect = lower value 0.795 | locus YKL048C, strain ELM1, stronger effect = lower value 0.772 | locus YKL067W, strain YNK1, stronger effect = lower value 0.708 | locus YLR039C, strain RIC1, stronger effect = lower value 0.449 | locus YLR085C, strain ARP6, stronger effect = lower value 0.727 | locus YLR113W, strain HOG1, stronger effect = lower value 0.444 | locus YLR262C, strain YPT6, stronger effect = lower value 0.703 | locus YML070W, strain DAK1, stronger effect = lower value 0.609 | locus YMR219W, strain ESC1, stronger effect = lower value 0.809 | locus YMR263W, strain SAP30, stronger effect = lower value 0.827 | locus YNL322C, strain KRE1, stronger effect = lower value 0.913 | locus YNR030W, strain Alg12, stronger effect = lower value 0.776 | locus YOR231W, strain MKK1, stronger effect = lower value 0.572 | locus YPL055C, strain LGE1, stronger effect = lower value 0.738 | locus YPL153C, strain RAD53, stronger effect = lower value 0.351 | locus YPL256C, strain CLN2, stronger effect = lower value 0.624
